# Counter-ions that a name gives are not always drawn. Unmarked numbers belong to inactive results.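 The calls were made as follows: active = normalised median growth AUC below 0.1 of DMSO control; inactive = AUC 0.1 or higher.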
# Columns and labels:
# Experiment in all cases: growth AUC normalised to DMSO control (median) (fraction of control); higher = less growth inhibition, active = hit call of the paper
# Conditions in all cases: 20 µM
# [1] = test system: P. vulgatus RND KO
# In short: (§1)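 Each strain went through two overnight passages under anaerobic conditions before growth in mGAM in 96-well plates, starting at OD578 0.01, with each compound from the approved-drug library at 20 μM and 1% DMSO. Inside an anaerobic incubator, OD578 was recorded every hour for 24 h. Growth curves were cut off at entry into stationary phase, and the area under the curve was calculated by the trapezoidal rule and normalised to vehicle wells on the same plate. Reported values are medians of three biological replicates.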
# [2] = test system: P. vulgatus WT
# In short: as §1
# [3] = test system: S. enterica typhimurium WT
# In short: as §1
# [4] = test system: S. enterica typhimurium tolC KO
# In short: as §1
# 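Also: active when median AUC fell below 0.1.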
SMILES,growth AUC normalised to DMSO control [1],growth AUC normalised to DMSO control [2],growth AUC normalised to DMSO control [3],growth AUC normalised to DMSO control [4]
CC[N+]1(CC)CCC(=C(c2ccccc2)c2ccccc2)C1C (centres undefined) [Prifinium Bromide],0.997,0.989,1,0.935
CC(=O)Oc1c(C)cccc1C(=O)O [Cresopirine],0.998,0.986,0.998,0.986
O=C(Cn1c(=O)sc2ccc(Cl)cc21)N1CCN(CCO)CC1 [Tiaramide Hydrochloride],1,1.04,1.01,0.995
O=c1[nH]cnc2c1ncn2[C@@H]1O[C@H](CO)[C@@H](O)[C@H]1O [Inosine],1.01,1.04,0.991,1.01
O=S(=O)(c1cccc2cnccc12)N1CCCNCC1 [Fasudil Hydrochloride],1,1,1,1.01
Cc1ccccc1C(=O)Nc1ccc(C(=O)N2CCCC(O)c3cc(Cl)ccc32)c(C)c1 (centres undefined) [Tolvaptan],0.919,0.928,0.993,0.94
COCCCOc1cc(C[C@@H](C[C@H](N)[C@@H](O)C[C@H](C(=O)NCC(C)(C)C(N)=O)C(C)C)C(C)C)ccc1OC [Aliskiren hemifumarate],1,1.05,0.997,1
C[C@@H](CN1CC(=O)NC(=O)C1)N1CC(=O)NC(=O)C1 [Dexrazoxane hydrochloride],1.01,0.988,1.01,0.989
C=CCOc1ccc(CC(=O)O)cc1Cl [Alclofenac],1.06,1.12,1,0.959
CC(C)(C)NCC(O)CSc1nc(-c2ccc(C(N)=O)s2)cs1 (centres undefined) [Arotinolol hydrochloride],1.02,1,0.996,1.01
CCOC(=O)CC(=O)N1CCSC1COc1ccccc1OC (centres undefined) [Moguisteine],0.965,0.965,1.01,0.986
O=C(NCCCN1CCOCC1)c1ccc(Cl)cc1 [Eprobemide],1.04,1.03,1.01,1
CCOC(=O)[C@H](CCc1ccccc1)N[C@@H](C)C(=O)N1C(=O)N(C)C[C@H]1C(=O)O [Imidapril hydrochloride],1.01,1,1.02,1
NS(=O)(=O)c1cc(C(=O)NN2C[C@@H]3[C@H]4CC[C@H](C4)[C@@H]3C2)ccc1Cl [Tripamide],1.02,1.07,0.999,0.975
C[C@H](NCc1ccc(OCc2cccc(F)c2)cc1)C(N)=O [Safinamide],1.02,1.01,0.986,1
N#C/C(=C1/SCC(c2ccccc2Cl)S1)n1ccnc1 (centres undefined) [Lanoconazole],1.04,1.08,1,0.834
Oc1c(Br)cc(Br)c2cccnc12 [Broxyquinoline],0.294,0.0591 (active),0.986,0.561
O=C(O)C[C@H](O)C[C@H](O)/C=C/c1c(C2CC2)nc2ccccc2c1-c1ccc(F)cc1 [Pitavastatin calcium],0.983,1,1.01,0.999
Cn1c(=O)cc(N2CCC[C@@H](N)C2)n(Cc2ccccc2C#N)c1=O [Alogliptin benzoate],0.981,0.971,0.991,0.992
N#Cc1ccc(Oc2ccc3c(c2)COB3O)cc1 [Crisaborole],1,1.02,1.01,1.02
C[C@H](CCc1ccccc1)NC[C@H](O)c1ccc(O)c(C(N)=O)c1 [Dilevalol],1.02,1.05,0.996,1.01

SMILES,growth AUC normalised to DMSO control [1],growth AUC normalised to DMSO control [2],growth AUC normalised to DMSO control [3],growth AUC normalised to DMSO control [4]
COc1ccc2c(c1)c(CC(=O)OC/C=C(\C)CC/C=C(\C)CCC=C(C)C)c(C)n2C(=O)c1ccc(Cl)cc1 [Indometacin farnesil],1,0.988,0.996,1.01
COc1cccc(CCc2ccccc2OCC(CN(C)C)OC(=O)CCC(=O)O)c1 (centres undefined) [Sarpogrelate hydrochloride],1.03,1.05,1,0.988
O=C(NC1CCN(CCCCC2(C(=O)NCC(F)(F)F)c3ccccc3-c3ccccc32)CC1)c1ccccc1-c1ccc(C(F)(F)F)cc1 [Lomitapide],1.01,1.05,1.01,1
C/C(O)=C(\C#N)C(=O)Nc1ccc(C(F)(F)F)cc1 [Teriflunomide],0.969,0.982,1,0.88
CN[C@@H]1[C@@H](O[C@H]2O[C@H](CO)[C@@H](N)[C@H](O)[C@H]2O)OC2C[C@@H](N)[C@@H](O[C@H]3[C@H](O)[C@@H](O)[C@H](N)C[C@@H]3N)OC2[C@@H]1O (some centres undefined) [Apramycin],1,0.998,1.01,0.996
CC1=NN(c2ccccc2)C(=O)C1 [Edaravone],0.998,1.01,1,0.982
CC(=O)c1cc2cccc(OCC(O)CNC(C)C)c2o1 (centres undefined) [Befunolol],1.03,1.06,1,1
CN1CCC(=C2c3ccccc3CCc3cccnc32)CC1 [Azatadine maleate],0.998,0.987,1,0.993
O=C1[C@@H]2[C@H]3CC[C@H](C3)[C@@H]2C(=O)N1CCCCN1CCN(c2ncccn2)CC1 [Tandospirone],1.07,1.05,1.01,0.996
NC[C@H]1O[C@H](O[C@H]2[C@H](O)[C@@H](O[C@H]3O[C@H](CO)[C@@H](O)[C@H](N)[C@H]3O)[C@H](N)C[C@@H]2N)[C@H](N)[C@@H](O)[C@@H]1O [Kanamycin B],1.1,1.14,0.947,1.02
COc1ccc(CN2CCN(C(c3ccc(F)cc3)c3ccc(F)cc3)CC2)c(OC)c1OC [Lomerizine dihydrochloride],0.997,0.986,1.01,0.978
CO/N=C(\C(=O)N[C@@H]1C(=O)N2C(C(=O)[O-])=C(C[n+]3cccc4c3CCC4)CS[C@H]12)c1csc(N)n1 [Cefpirome sulfate],0.0131 (active),0.00672 (active),0.00453 (active),0.00385 (active)
CCOC(=O)[C@H](CCc1ccccc1)N[C@@H](C)C(=O)N1[C@H](C(=O)O)C[C@H]2CCCC[C@@H]21 [Trandolapril],0.986,0.992,1.01,0.998
CN1CC(O)c2cc(N=NC(N)=O)c(O)cc21 (centres undefined) [Carbazochrome],0.999,1.01,0.999,0.952
CN(C)CCc1c[nH]c2ccc(C[C@H]3COC(=O)N3)cc12 [Zolmitriptan],0.971,0.964,1,1
CC(C)=C/C(C)=N/Nc1nncc2ccccc12 [Budralazine],1.02,1.08,0.999,0.989
CCOc1cc(N)c(Cl)cc1C(=O)NCC1CN(Cc2ccc(F)cc2)CCO1 (centres undefined) [Mosapride],0.938,0.981,0.988,0.722
CCN[C@@H]1C[C@H](N)[C@@H](O[C@H]2OC(CN)=CC[C@H]2N)[C@H](O)[C@H]1O[C@H]1OC[C@](C)(O)[C@H](NC)[C@H]1O [Netilmicin sulfate],1.02,1.04,0.996,0.932
O=c1oc2cc(O)ccc2s1 [Tioxolone],1.02,1.02,0.989,0.999
CC(C)(C)NC(=O)[C@@H]1CN(Cc2cccnc2)CCN1C[C@@H](O)C[C@@H](Cc1ccccc1)C(=O)N[C@H]1c2ccccc2C[C@H]1O [Indinavir sulfate],1,0.984,0.997,0.994
